Bioassay records from PubChem BioAssay.
EWS-Fli inh: blocks EWS/Fli oncoprotein-driven transcription; A673 NR0B1-luciferase reporter, viability-normalised; inhibition, % at 12.6 µM; 0.67% of 350,000 active;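 active = mean inhibition of at least 50% after viability correction, with every replicate also passing that limit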;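 note: firefly luciferase signal divided by Alamar Blue viability fluorescence both relative to DMSO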
TROY NFkB inh: inhibitors of TROY-dependent NF-kB signaling. Q293 LMP1-TROYcd NF-kB luciferase reporter, 4 h. inhibition, % at 10 µM. 0.98% of 360,000 active. AID 1347056;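 active = compounds whose plate-normalised and pattern-corrected inhibition of the luciferase reporter signal at the single screening dose is 50% or more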
PAX8 reporter: inhibitors of PAX8 transcriptional activity in RMG-I cells. 1.2% of 360,000 active. AID 652154. inhibition, % at 12.6 µM. RMG-I TPO-luciferase reporter, SteadyGlo, 24 h;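 active = mean replicate inhibition at least 60% with every replicate also reaching 60%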;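 note: luciferase light reporting Pax8 driven TPO promoter activity; plate controls were median of neutral control wells for no effect and mitoxantrone controls for full effect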
TWEAK-Fn14 inh: inhibitors of TWEAK-Fn14 interaction signaling; TWEAK-stimulated Fn14 reporter cells, luciferase luminescence, 8 h; inhibition, % at 10 µM; 2% of 360,000 active; AID 1159606; in the data active = inhibition above about 50%
LGR2 antag: blocks bursicon-induced cAMP signaling via Drosophila LGR2; AID 720647; 0.35% of 380,000 active; HEK293 LGR2, CRE-luciferase, bursicon-stimulated, 4 h; inhibition, % at 9.99 µM;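 active = drop in luminescence signal, shown as inhibition above about 50% in the replicate tests, limit read from the data, passing the limit was not always enough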;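 note: agonist challenge used bursicon conditioned medium at about half maximal strength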
* marks the source's active call; other numbers are inactive results. An excerpt weighted towards active compounds, which were near 2.8% of everything screened.

For Cc1cc(C(C#N)c2ccc(Cl)cc2)c(Cl)cc1NC(=O)c1cc(I)cc(I)c1O (stereo not given) the results were EWS-Fli inh 1, TROY NFkB inh 70*, PAX8 reporter 3 and TWEAK-Fn14 inh 24.
`O=C(O)c1ccc(N=Nc2c(O)[nH]c3ccccc23)cc1` gave EWS-Fli inh 34, TROY NFkB inh 28, PAX8 reporter 51, TWEAK-Fn14 inh 90* and LGR2 antag 31.
`O=C1CC(c2ccc(O)c(O)c2)Oc2c1ccc(O)c2O` (stereo not given) gave EWS-Fli inh -4, TROY NFkB inh -3, TWEAK-Fn14 inh 62* and LGR2 antag 32.
For CCOc1ccc(N(CC(=O)OC)S(=O)(=O)c2ccc3c(c2)n(C)c(=O)c(=O)n3C)cc1 the results were EWS-Fli inh 24, TROY NFkB inh -16, PAX8 reporter 4, TWEAK-Fn14 inh 80* and LGR2 antag 1.
`COc1cc(C(=O)NC2CCN(C)CC2)ccc1Nc1ncc2c(n1)N(C1CCCCC1)CCC(=O)N2C` gave EWS-Fli inh 76*, TROY NFkB inh -5, PAX8 reporter -212, TWEAK-Fn14 inh -14 and LGR2 antag -11.
For CC(C)c1ccc2c(c1)CCC1C(C)(CN)CCCC21C (stereo not given) the results were EWS-Fli inh 59*, TROY NFkB inh -18, PAX8 reporter 41, TWEAK-Fn14 inh -21 and LGR2 antag 1.
`CN1c2ccc(-c3cccc(C#N)c3)cc2[C@H]2[C@H](CCN2S(=O)(=O)c2ccccc2F)[C@H]1CO` gave EWS-Fli inh 22, PAX8 reporter 102* and LGR2 antag 32.
`Cc1ccc(-c2nnc(SCC(=O)Nc3ccc4c(c3)oc3ccccc34)n2C)c(Cl)c1` gave TROY NFkB inh 22, PAX8 reporter -2 and TWEAK-Fn14 inh 67*.
Screening Cc1ccc(OCC(=O)N/N=C\c2ccc(-c3cccc(C(=O)O)c3)o2)c(C)c1 returned TROY NFkB inh -70, PAX8 reporter -87, TWEAK-Fn14 inh -21 and LGR2 antag -14.
Screening O=C(Nc1cccc(Cl)c1)Nc1nnc(CSCCOc2ccc(Cl)cc2)s1 returned TROY NFkB inh 51*, PAX8 reporter 107*, TWEAK-Fn14 inh 50 and LGR2 antag 15.
`C=CCC[C@H](Cc1ccc(F)cc1)C(=O)OC[C@@H](NC(=O)[C@@H](CC=C)CC(=O)N(CCO)Cc1ccccc1)C(C)(C)C` gave EWS-Fli inh 14, TROY NFkB inh 25, PAX8 reporter 64*, TWEAK-Fn14 inh 24 and LGR2 antag 17.
Clc1cccc(-c2nc3nc4ccccc4nc3n2Cc2ccccc2)c1 was read as EWS-Fli inh 1, TROY NFkB inh 14, PAX8 reporter 85*, TWEAK-Fn14 inh -2 and LGR2 antag -7.
For CC1(C)CC(O)CC(C)(C)N1CC(O)COCc1ccccc1 (stereo not given) the results were EWS-Fli inh 5, TROY NFkB inh -10, PAX8 reporter -2, TWEAK-Fn14 inh -3 and LGR2 antag 27.
Screening COc1ccc(/C=N\NC(=O)c2ccccc2OC)cc1COc1ccccc1C returned TROY NFkB inh 23, PAX8 reporter 7, TWEAK-Fn14 inh 11 and LGR2 antag 9.
For COc1cc(/C=N/NC(=O)c2cc(-c3ccc4c(c3)OCO4)n[nH]2)ccc1O the results were EWS-Fli inh -29, TROY NFkB inh -15, PAX8 reporter 26, TWEAK-Fn14 inh 51* and LGR2 antag -22.
COCCNC(=O)C[C@@H]1C[C@@H]2c3cc(NC(=O)NC4CCCCC4)ccc3O[C@@H]2[C@H](CO)O1 was read as EWS-Fli inh 8, PAX8 reporter -2 and LGR2 antag -10.
Screening CC(C)OC(=O)CSc1nc(N)c(C#N)c(-c2cccs2)c1C#N returned TROY NFkB inh 43, PAX8 reporter 27 and TWEAK-Fn14 inh 40.
C[C@@H]1CN([C@@H](C)CO)C(=O)c2cc(NC(=O)Nc3ccccc3)ccc2O[C@@H](C)CCCCO[C@H]1CN(C)Cc1ccc(C(F)(F)F)cc1 was read as EWS-Fli inh 12, PAX8 reporter 72* and LGR2 antag 15.
For COCC(=O)N1CC(=O)N2[C@H](C1)[C@@H](c1ccc(C#CCc3ccccc3)cc1)[C@@H]2CO the results were EWS-Fli inh -4, PAX8 reporter 8 and LGR2 antag -3.
`CNC[C@H]1Oc2ncc(-c3ccc(C)cc3)cc2C(=O)N([C@@H](C)CO)C[C@H]1C` gave EWS-Fli inh 30, PAX8 reporter 25 and LGR2 antag -22.
`COc1cccc(NC(=O)N[C@H]2CC[C@H](CC(=O)N3CCCCC3)O[C@@H]2CO)c1` gave EWS-Fli inh 3, PAX8 reporter -1 and LGR2 antag -16.
CCN(CC(O)CON=C1c2ccccc2-c2ccccc21)S(=O)(=O)c1ccc(C)cc1 (stereo not given) was read as TROY NFkB inh 36, PAX8 reporter 22, TWEAK-Fn14 inh 48 and LGR2 antag 6.
Screening COc1ccc(C(=O)n2cnc3ccccc32)cc1 returned EWS-Fli inh 12, TROY NFkB inh -5, PAX8 reporter 13, TWEAK-Fn14 inh 78* and LGR2 antag 20.
C[C@@H]1CN([C@H](C)CO)C(=O)c2cc(NC(=O)CCCN(C)C)ccc2O[C@@H](C)CCCCO[C@@H]1CN(C)C(=O)NC1CCCCC1 was read as EWS-Fli inh 0 and LGR2 antag 2.
For C=CCn1c(C)cc(C2=NNC(=NC(C)(C)C)SC2)c1C the results were EWS-Fli inh 60*, TROY NFkB inh 28, PAX8 reporter 13, TWEAK-Fn14 inh 83* and LGR2 antag 0.
`C[C@@H]1CN([C@@H](C)CO)C(=O)c2cc(NS(=O)(=O)c3ccccc3)ccc2O[C@@H](C)CCCCO[C@H]1CN(C)C(=O)CCCN(C)C` gave EWS-Fli inh -15, PAX8 reporter -3 and LGR2 antag -3.
O=C([C@H]1[C@H](CO)[C@H]2Cn3c(ccc(C4=CCCC4)c3=O)[C@H]2N1CC1CC1)N1CCCCC1 was read as EWS-Fli inh 0, PAX8 reporter -7 and LGR2 antag -6.
Screening COc1ccc(-c2cc(C3CCN(c4cc(Cl)nc(N)n4)CC3)[nH]n2)cc1 returned TROY NFkB inh 38 and TWEAK-Fn14 inh 32.
